Source: PubChem BioAssay
In the library only some 5.7% were active in any assay of this set; here they are far more common.
DAX1 inh-1 = blocks DAX1 repression of SF-1 activated StAR promoter; HEK293T StAR-luciferase reporter, SF-1/DAX-1 repression relief; inhibition, % at 6.8 µM; hit rate 1.1% among 370,000;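 active = inhibition above the mean over all tested compounds plus 3 SD, cut at about 3.6% in these data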;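 note: 0% = DAX-1 cells with DMSO and 100% = cells lacking DAX-1 with DMSO; higher inhibition means more luminescence from relief of DAX-1 repression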
hgDAF12 agonist = activates the H. glycines DAF-12 receptor ligand-binding domain | hit rate 1.8% among 370,000 | activation, % at 6.8 µM | HEK293 GAL4-hgDAF12 UAS-luciferase reporter, agonist luminescence; normalized to butyrate control;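 active = activation above a cutoff set at the mean of all screened compounds plus 3 SD, cut at about 10% in these data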;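 note: 0% = DMSO wells and 100% = sodium butyrate wells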
DAX1 inh-2 = NR0B1 (DAX1) inhibition | P51843 | HEK293 Gal4-DAX1 luciferase reporter, luminescence | inhibition, % at 6.75 µM | hit rate 0.99% among 340,000 | AID 504766;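 active = inhibition above the mean over all tested compounds plus 3 SD, cut at about 4.2% in these data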;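 note: 0% = DAX1-transfected cells with DMSO and 100% = empty-vector control cells with DMSO; inhibition shows as a rise in luminescence from relieved DAX1 repression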
hcDAF-12 act = H. contortus DAF-12 activation, primary screen; HEK293 hcDAF-12 lit1-tk-luc reporter, luminescence; 0% DMSO, 100% Δ7-dafachronic acid; activation, % at 6.8 µM; hit rate 1.4% among 370,000; AID 652067;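 active = activation above the mean of all tested compounds plus 3 SD, cut at about 5.5% in these data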;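 note: 100% = response to 3 µM Δ7-dafachronic acid high control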
AHR activator = activators of human aryl hydrocarbon receptor | AHR-responsive luciferase reporter cells, luminescence | hit rate 2.5% among 320,000 | P35869 | activation, % at 5 µM; in the data active = activation above about 47%;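 note: 0% = vehicle wells and 100% = reference agonist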
Target sequence (P35869 whole entry, looked up): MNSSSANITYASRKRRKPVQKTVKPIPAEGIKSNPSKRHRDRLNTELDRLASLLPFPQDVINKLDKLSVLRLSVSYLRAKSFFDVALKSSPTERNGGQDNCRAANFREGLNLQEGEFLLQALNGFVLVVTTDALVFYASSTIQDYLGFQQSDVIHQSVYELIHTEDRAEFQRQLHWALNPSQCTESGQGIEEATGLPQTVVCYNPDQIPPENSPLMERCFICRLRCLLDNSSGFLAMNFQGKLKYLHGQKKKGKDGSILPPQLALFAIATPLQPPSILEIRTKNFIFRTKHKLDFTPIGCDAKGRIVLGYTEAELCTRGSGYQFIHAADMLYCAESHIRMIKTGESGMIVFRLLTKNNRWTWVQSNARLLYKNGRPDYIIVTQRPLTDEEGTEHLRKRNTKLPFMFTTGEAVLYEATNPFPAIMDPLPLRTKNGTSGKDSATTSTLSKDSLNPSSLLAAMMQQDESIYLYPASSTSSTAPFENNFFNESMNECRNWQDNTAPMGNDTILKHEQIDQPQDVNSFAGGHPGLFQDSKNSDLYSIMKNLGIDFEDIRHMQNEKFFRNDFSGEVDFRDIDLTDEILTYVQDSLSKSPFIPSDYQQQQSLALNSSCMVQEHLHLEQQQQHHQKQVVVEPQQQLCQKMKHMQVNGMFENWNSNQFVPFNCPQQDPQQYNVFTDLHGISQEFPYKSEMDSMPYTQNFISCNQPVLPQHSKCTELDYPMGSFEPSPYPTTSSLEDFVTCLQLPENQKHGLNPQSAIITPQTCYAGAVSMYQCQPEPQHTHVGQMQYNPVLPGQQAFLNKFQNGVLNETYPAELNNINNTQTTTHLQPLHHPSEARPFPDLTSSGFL
ssDAF12 agonist = S. stercoralis DAF-12 activation, primary screen; hit rate 1% among 370,000; activation, % at 6.8 µM; HEK293 ssDAF-12/GRIP1 lit1-tk-luc reporter, luminescence; % of 3 µM dafachronic acid response; AID 652126;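 active = activation above the mean over all tested compounds plus 3 SD, cut at about 0.9% in these data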;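 note: 0% = DMSO-only wells and 100% = 3 µM delta7-dafachronic acid wells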
* hit, by the source's call; x = not tested or not shown.

SMILES | DAX1 inh-1 | hgDAF12 agonist | DAX1 inh-2 | hcDAF-12 act | AHR activator | ssDAF12 agonist
CCCC1CCC(=NNC(=O)OC(C)(C)C)CC1 (centres undefined) | 1 | 8 | 5.8* | 0 | 11 | -1
Cc1ccc(NC(=S)NNC(=O)c2ccccc2OC(F)F)cc1 | -1 | 2 | 1 | 2 | 102* | -1
Fc1cccc(Cn2ccc3ccc(-c4ccc5ccn(Cc6ccccc6)c5c4)cc32)c1 | -1 | 3 | x | -1 | x | -1
COc1ccc(OC)c(C(=O)CSc2nnc(Cc3cccs3)n2CCc2ccccc2)c1 | -1 | 0 | 0 | 1 | 59* | -1
O=C(CSc1ncnc2ccccc12)c1ccc2c(c1)OCCO2 | 0 | 5 | -2 | -1 | 35 | -1
COc1cc(CNn2cnnc2)ccc1OCC(=O)NC1CCCCC1 | -1 | 2 | 1 | -2 | 0 | -1
CC(C)c1ccc(OCCCN2CCC(C(O)(c3ccccc3)c3ccccc3)CC2)cc1 | 0 | 0 | x | -2 | x | -1
COc1ccc(OC)c(NC(=O)c2[nH]c(C)c(C(C)=O)c2C)c1 | 1 | 2 | 1 | 5.8* | 75* | -1
CCOC(=O)c1c(NC(=O)C(C)NCc2ccco2)sc2c1CCC(C)C2 (centres undefined) | -1 | -3 | 0 | -2 | 51* | -1
CC(C)N1C(=O)CN(C2CCCCCC2)C(=O)C1c1ccccc1F (centres undefined) | 1 | 11* | 3 | 1 | 4 | -1
COc1ccc(C(=O)Nc2nc(CC(=O)NCCc3cccc(OC)c3)cs2)cc1 | 3 | 2 | -1 | 0 | 26 | 0
CN(C)CCNc1ncnc2c1ncn2[C@H]1CN(Cc2ccc3c(c2)OCO3)C[C@@H](CO)O1 | 0 | 3 | x | 0 | x | 0
COc1cccc(C(=O)OCC(=O)c2c[nH]c3ccccc23)c1O | 0 | 4 | 1 | 5 | 13 | 1.9*
Cc1ccc(S(=O)(=O)N/N=c2\sc3ccccc3n2C)cc1 | 0 | -3 | 0 | -1 | 23 | -2
CC(C)CC1NC(=O)c2cc(Cl)ccc2-n2c1nc1ccc(F)cc1c2=O (centres undefined) | 0 | -1 | x | -2 | 6 | -1
Cc1sc2nc(SCC(=O)NCc3ccco3)[nH]c(=O)c2c1C | 0 | -3 | 0 | -1 | 55* | -1
CCCc1nnc(SCC(=O)N(CC)CC)n1CC1CCCO1 (centres undefined) | 0 | -2 | 5.5* | 0 | 3 | -1
O/N=C/c1cc(Br)cc(Br)c1OCc1ccccc1 | 0 | -4 | -1 | -2 | 64* | -2
CC(C)n1c2ccccc2c2nc3ccccc3nc21 | -1 | 1 | -1 | -1 | 57* | -1
COc1cc(CN2CCC(CCC(=O)NC3CC3)CC2)cc(Cl)c1OC | 0 | 2 | 5.2* | 0 | 3 | -1
CC(/C=C/c1ccc2c(c1)OCO2)=N/NC(=O)CNc1ccc(C)cc1 | 0 | -1 | -2 | 1 | 97* | -1
FC(F)Oc1ccc(C2N=C(c3ccccc3)NO2)cc1 (centres undefined) | 1 | 13* | 1 | 4 | 11 | 0
c1ccc(-c2nc(NC3CCCC3)c3ccccc3n2)cc1 | 0 | 0 | -1 | 1 | 53* | -1
O=C(CSc1nnc(-c2ccc(O)cc2)n1Cc1ccccc1)NNC(=O)c1ccc(Br)cc1 | 0 | 0 | -1 | 0 | 4 | -2
CC(=O)Oc1c(I)cc(I)cc1C(=O)Nc1ccc(Cl)cc1 | 0 | -2 | 1 | 0 | 6 | 0
SMILES | DAX1 inh-1 | hgDAF12 agonist | DAX1 inh-2 | hcDAF-12 act | AHR activator | ssDAF12 agonist
Cc1nc(CSc2ccc(Cl)cc2)cc(NCc2ccccc2)n1 | 1 | 2 | 1 | -1 | -1 | -1
CCCCN1CCc2c1nc1ccc(Br)cc1c2N | 1 | 3 | -1 | 4 | 76* | -1
C=CCc1c(C)nc(C)nc1N/N=C/c1ccc(F)cc1 | -1 | 0 | 0 | -1 | 77* | -2
COC(=O)N/N=C/c1cc(Cl)cc(Cl)c1OCc1ccc(F)cc1 | 1 | -2 | -1 | -3 | 55* | -1
O=C(O)CCCC(=O)N1CCN(C(c2ccccc2)c2ccccc2)CC1 | 0 | -1 | 0 | 1 | 0 | -2
CC(C)Cc1cc(C(=O)Nc2ccc(F)cc2F)no1 | 3.9* | 12* | 1 | 1 | -1 | -1
Cc1ccc(C)c(NC(=S)NC2CC3CCC(C2)N3Cc2ccco2)c1 (centres undefined) | 0 | 2 | 1 | 0 | 2 | 1.6*
Cc1cc(S(=O)(=O)Nc2ccc(C(=O)NCC3(N(C)C)CCCCC3)cc2)ccc1F | 1 | 1 | -1 | 0 | 1 | -1
NS(=O)(=O)c1ccc(Nc2nc(-c3cccnc3)cs2)cc1 | -1 | 4 | 0 | 0 | x | -1
Cc1ccc2c(C)c(C(=O)N3CCN(Cc4ccc5c(c4)OCO5)CC3)oc2c1C | 2 | 10 | 0 | 5.8* | 4 | 0
CCOC(=O)NC1(NCC(C)C)Oc2ccccc2O1 | 0 | -1 | 4.4* | 0 | 1 | -1
CC(=O)OC(/C(O)=C(\C#N)c1nc2ccccc2[nH]1)c1ccccc1 (centres undefined) | 0 | -4 | 0 | -1 | 49* | -1
COc1ccc(C(=O)NNC2=Nc3cccc4cccc2c34)cc1 | -1 | 1 | 1 | 1 | 39 | -1
O=C(CCSC1=NCCCN1)c1ccc(F)cc1 | 0 | 0 | 3 | -1 | x | -2
CCOc1ccc(NC(=O)CN2C(=O)C3CCCN3C2=O)cc1 (centres undefined) | 1 | 2 | 4.7* | 1 | 7 | -1
Cc1cccc(C)c1NC(=O)c1cnccn1 | 0 | -1 | 0 | -2 | 1 | 1.0*
N#C/C(=N\Nc1ccccc1)C(=N)N1CCOCC1 | 0 | 3 | 2 | 1 | 6 | -1
Cc1ccc(OCCNC(=O)c2ccc(COc3ccccc3)o2)cc1 | 2 | 0 | 1 | -2 | 1 | 0
COc1ccc2c(C)cc(SCC(=O)c3ccc4c(c3)OCO4)nc2c1 | 0 | 5 | -1 | 4 | 65* | 3.4*
Oc1cc(CNC2CCCCC2)c(O)cc1CNC1CCCCC1 | -1 | -1 | -1 | -3 | x | -1
COC(=O)COc1ccc(C)cc1-n1nc2ccccc2n1 | 1 | -4 | 0 | 1 | -2 | -2
O=C(c1cc2ccccc2oc1=O)N(Cc1cccs1)C1CCS(=O)(=O)C1 (centres undefined) | 1 | 7 | 1 | 5.8* | 1 | 1
NNc1nccc(Nc2ccccc2C(=O)O)n1 | 0 | 4 | 0 | -1 | 13 | 0
Cc1nn(C)c(C)c1CNC(=O)Nc1cccc(Cl)c1 | 4.0* | 11* | 2 | 2 | 9 | 0
